Inconclusive results are not listed. A number with no mark means an inactive call. Activity calls are given as the source filed them. Calls come from the whole dose curve; as a rule, active = well fitted inhibition curve with a large enough effect; inconclusive = small, poorly fitted or top-dose-only effect; inactive = no such curve, though single readings can be large or run the other way.
Potency is the fitted concentration of half-maximal effect.

The nature of this test: Counterscreen qHTS for small molecule stabilizers of the endoplasmic reticulum resident proteome: GLuc-NoTag assay (AID 1508627).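 For activity change, negative = inhibition: 0% = thapsigargin alone and -100% = DMSO vehicle control.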 The conditions noted are these: Gaussia luciferase NoTag secretion counterscreen, luminescence, thapsigargin 100 nM for final 4 h; series mostly up to 76.4 µM; activity change, negative = inhibition: at the top concentration. From the text:
Assay Provider: Brandon K. Harvey Ph.D.
National Institute on Drug Abuse, National Institutes of Health, Baltimore, MD
Endoplasmic reticulum (ER) dysregulation is associated with human pathologies including neurodegenerative, cardiovascular, muscular, and diabetic conditions. Maintenance of ER calcium is critical for functions of the ER and its depletion can lead to loss of ER resident proteins, in a process termed exodosis. Therapeutic compounds capable of attenuating the redistribution of ER proteins under pathological conditions may slow or stop disease progression. To identify such compounds, we performed a quantitative high-throughput screen (qHTS) using the SERCaMP assay, which monitors secretion of ER resident proteins triggered by calcium depletion.
SERCaMP was initially developed as a reporter of ER calcium homeostasis using a Gaussia luciferase with a modified signal peptide and carboxy-terminus (GLuc-SERCaMP), modifications that confer secretion of the reporter in response to ER calcium depletion (Henderson et al., 2014). The assay was used to screen 9,501 compounds, including a collection of drugs approved by the FDA (US), EMA (EU), NHI (Japan), and HC (Canada) regulatory agencies (Huang et al., 2011). Since the SERCaMP reporter reflects the exodosis phenomenon (Trychta et al., 2018a), compounds identified in the screen have the potential to prevent exodosis by different mechanisms such as stabilizing ER calcium or augmenting ERS retrieval.
1. Henderson, M.J., Wires, E.S., Trychta, K.A., Richie, C.T., and Harvey, B.K. (2014). SERCaMP: a carboxy-terminal protein modification that enables monitoring of ER calcium homeostasis. Mol Biol Cell 25, 2828-2839.
2. Huang, R., Southall, N., Wang, Y., Yasgar, A., Shinn, P., Jadhav, A., Nguyen, D.T., and Austin, C.P. (2011). The NCGC pharmaceutical collection: a comprehensive resource of clinically approved drugs enabling repurposing and chemical genomics. Sci Transl Med 3, 80ps16.
3. Trychta, K.A., Back, S., Henderson, M.J., and Harvey, B.K. (2018a). KDEL Receptors Are Differentially Regulated to Maintain the ER Proteome under Calcium Deficiency. Cell Rep 25, 1829-1840 e1826.
SEQUENCE No. (1, 2, 3, etc.); […] (e.g., Cells, Incubation, Reagent, etc.); VALUE and DESCRIPTION.
1; Reagent; 5 uL; 1000 SH-SY5Y cells per wells
3; Compound; 23 nL; Control inhibitor / compound library
5; Reagent; 100 nM; Thapsigargin
7; Reagent; 1 uL; 0.5x coelenterazine
8; Detection; Luminescence; ViewLux imaging system
NOTES (numbers refer to sequence above)
1; SH-SY5Y human neuroblastoma cells stably expressing the constitutively secreted GLuc (SH-SY5Y-GLuc-NoTag) cells were seeded in 1,536 well white tissue culture treated plates (Corning, Cat# 7464) in DMEM-high glucose-sodium pyruvate (ThermoFisher Scientific, Cat #10569) supplemented with 10% bovine growth serum (Hyclone), 10 U/ml penicillin (Gibco), 10 ug/ml streptomycin (Gibco), and 20 mM HEPES.
2; Assay plates were incubated for 5 hour at 37C in a humidified incubator containing 5% CO2.
4; Cells were then incubated for 19 hours at 37C, 5% CO2.
5; Thapsigargin was added at 100 nM to deplete ER calcium stores.
6; Cells were incubated for 4 hour (37 °C, 5% CO2)
7; Gaussia luciferase in the medium was measured by adding 1 ul of 0.5x coelenterazine (final concentration 0.07x) prepared in Gaussia Luciferase Glow Assay Buffer (Pierce), without addition of the Cell Lysis Buffer Reagent.
8; Luminescence was measured using a ViewLux CCD imaging system (Perkin Elmer) equipped with clear filters. […] The same controls were also used for the calculation of the Z' factor, a measure of assay quality control, as previously described (Zhang et al., 1999). For the initial validation of activity in the SERCaMP assays, hits from the primary screen were assayed again at 11-concentrations (1.3 nM - 76.6 uM). SH-SY5Y-GLuc-SERCaMP cells were assayed for ER Ca2+ depletion as outlined above.
1. Zhang, J.H., Chung, T.D., and Oldenburg, K.R. (1999). […]
Regarding `CN(C)CC/C=C1\c2ccccc2COc2ccccc21`, the “activity change, negative = inhibition” value is -0.694%.

With `c1cc(CN2CCCCC2)cc(OCCCNc2nc3ccccc3s2)c1`, the “activity change, negative = inhibition” value is -19.3%.

`C(=C\c1ccccc1)/CN1CCN(C(c2ccccc2)c2ccccc2)CC1`: the “activity change, negative = inhibition” value was -8.7%.

Consider `Cc1nc2sccn2c(=O)c1CCN1CCC(=C(c2ccc(F)cc2)c2ccc(F)cc2)CC1`, for which the Potency result was “inactive”.

For `CCCCNc1ccc(C(=O)OCCN(C)C)cc1`, the Potency entry is “inactive”.

As for `CN(C)C/C=C(/c1ccc(Br)cc1)c1cccnc1`, the “activity change, negative = inhibition” value is 42.4%.

For `CC1=C(C)C(=O)C(CCCCC#CCCCC#CCO)=C(C)C1=O`, the “activity change, negative = inhibition” value is 35.1%.

Take `CCN(CC)CCCN(c1ccccc1)C1Cc2ccccc2C1`: the Potency entry was “inactive”.

Turning to `COc1cc(C(=O)OCCCN2CCCN(CCCOC(=O)c3cc(OC)c(OC)c(OC)c3)CC2)cc(OC)c1OC`, the “activity change, negative = inhibition” value was 46.2%.

In the case of `O=C(O)CN(CCN(CC(=O)O)CC(=O)O)CCN(CC(=O)O)CC(=O)O`, the “activity change, negative = inhibition” value was 38.6% [at 38.7 µM].

As to `CCCC(C(=O)OCCN(CC)CC)(c1ccccc1)c1ccccc1`, the Potency is 17.8 µM (active).

With `CCc1cccc(N(C)C(N)=Nc2cccc3ccccc23)c1`, the Potency is 39.8 µM (active).

For the compound `CCC(=O)c1ccc2c(c1)N(CCCN(C)C)c1ccccc1S2`, the “activity change, negative = inhibition” value was 5.06%.

In the case of `CN1CCN(C2=Nc3ccccc3Oc3ccc(Cl)cc32)CC1`, the “activity change, negative = inhibition” value is -9.19%.

For `OC(CCN1CCCCC1)(c1ccccc1)C1CCCCC1` (stereo not given), the Potency entry was “inactive”.

`NC(=Nc1ccccc1)Nc1ccccc1`: the Potency entry was “inactive”.

In the case of `CN(C)CC[C@@H](c1ccc(Br)cc1)c1ccccn1`, the “activity change, negative = inhibition” value is 11%.

For the compound `CN1C[C@H](C(=O)N[C@]2(C)O[C@@]3(O)[C@@H]4CCCN4C(=O)[C@H](Cc4ccccc4)N3C2=O)C[C@@H]2c3cccc4[nH]cc(c34)C[C@H]21`, the “activity change, negative = inhibition” value is 5.39%.

Take `OCCN1CCN(CCCN2c3ccccc3C=Cc3ccccc32)CC1`: the “activity change, negative = inhibition” value is -15.5%.

For the compound `CCOC(=O)c1cnc2c(cnn2CC)c1NN=C(C)C`, the “activity change, negative = inhibition” value was 15.1%.

These data come from PubChem BioAssay (NCATS).
